# Bioassay records as filed in PubChem.
# USP17 block: blocks human USP17 ubiquitin-rhodamine cleavage; inhibition, % at 50 µM; actives 6.5% (n = 47,000); A8MUK1; purified USP17, Ub-rhodamine cleavage fluorescence, 3 h
# Target sequence (A8MUK1 whole entry, looked up): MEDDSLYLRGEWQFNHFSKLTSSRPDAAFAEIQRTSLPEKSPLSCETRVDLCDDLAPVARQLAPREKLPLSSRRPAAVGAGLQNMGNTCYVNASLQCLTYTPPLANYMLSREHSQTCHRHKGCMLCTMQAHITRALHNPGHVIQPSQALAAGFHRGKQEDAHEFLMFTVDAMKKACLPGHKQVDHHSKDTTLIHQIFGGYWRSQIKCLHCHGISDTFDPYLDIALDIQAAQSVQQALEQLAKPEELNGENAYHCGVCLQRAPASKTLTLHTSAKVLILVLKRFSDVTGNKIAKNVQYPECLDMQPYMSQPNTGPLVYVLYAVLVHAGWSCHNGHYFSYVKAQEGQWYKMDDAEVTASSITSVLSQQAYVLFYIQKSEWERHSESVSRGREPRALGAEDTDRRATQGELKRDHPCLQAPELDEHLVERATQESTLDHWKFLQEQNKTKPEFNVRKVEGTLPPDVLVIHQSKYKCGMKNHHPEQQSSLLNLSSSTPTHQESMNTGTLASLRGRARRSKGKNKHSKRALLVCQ
# USP30 block: human USP30 deubiquitinase inhibition; Q70CQ3; purified USP30, Ub-rhodamine cleavage fluorescence; actives 5.3% (n = 47,000); inhibition, % at 25 µM; AID 1645860
# Active calls of the source: *; x = no result shown. Most compounds without a hit are left out; they make up all but 9.6% or so of the library. Rule as the data show it: active = inhibition above about 30%; inactive = the rest.
SMILES,USP17 block,USP30 block
CCc1nc(SCCO)c2oc3ccccc3c2n1,-4,-13
COc1cc2c(=O)n(CCC(=O)NCc3ccccc3)c(=O)n(CC(=O)NC3CCCCC3)c2cc1OC,-6,6
O=C1CC(c2cc3c(cc2Br)OCO3)c2cc3c(cc2N1)OCCO3 (stereo not drawn),67*,18
O=C(Cc1nc(-c2cccnc2)n[nH]1)Nc1ccc(F)cc1,15,20
CCc1cccc(CC)c1NC(=O)COC(=O)c1cc2cccc(OC)c2oc1=O,90*,39*
CC(C)(C)c1cc(C(=O)NC2CCCC2)nc2ccnn12,31*,31*
CCc1nc(N)n(CC(=O)N2CCCc3ccccc32)c(=O)c1C,76*,54*
COC(=O)c1ccc(CSc2nc3ccncc3n2C(C)C(=O)OC)cc1 (stereo not drawn),0,0
CC1(C(=O)NC2CCCCCC2)Cc2ccccc2C(=O)N1CCN1CCOCC1 (stereo not drawn),19,35*
Cc1nc(-c2ccc(NC(=O)N3CCCCC3)cc2)no1,20,28
Cn1c(=O)c(N2CCN(C(=O)c3ccc(Cl)cc3)CC2)nc2ccncc21,0,15
O=C(NC1CCCCC1)C1CCN(c2ccc(N3CCCCC3)nn2)CC1,0,9
O=C(Nc1ccc2cn[nH]c2c1)c1cc(-c2ccco2)on1,-2,-215
COc1cccc(-n2c(=O)[nH]c3c(C(N)=O)nc(C4CCCCC4)nc32)c1,-27,-202
COc1ccc(-c2cc(N3CCC(NC(=O)c4ccccc4)C3)n[nH]2)cc1 (stereo not drawn),56*,0
Cc1ccc(NC(=O)CCc2nnc(C(=O)Nc3ccccc3)s2)cc1C,39*,-66
CCC(C)[C@H](NC(=O)N1CCn2c1nc1ccccc12)C(=O)NCCc1ccccc1 (stereo partly drawn),35*,30*
O=C1CN(C(=O)COc2cccc3ccccc23)c2ccccc2N1,41*,6
Cn1c(=O)c(Cl)nc2c(OCc3ccccc3)nc(N)nc21,6,14
COC(=O)c1ccc(NC(=O)CN2C(=O)C(C)N(c3ccc(C)cc3)C2=O)cc1 (stereo not drawn),26,21
CC(C)n1ccnc1CN1CCN(C2CCOCC2)CC(C(N)=O)C1 (stereo not drawn),-2,12
COC(=O)c1cc(S(=O)(=O)N(C)C2CCCCC2)c(C)n1C,-10,0
Cc1ccccc1OCC(=O)Nc1ccc2c(c1)CN(C(=O)c1ccco1)CC2,22,26
Cc1nn(-c2cc(N3CCOCC3)ncn2)c(C)c1CCC(=O)Nc1ccc(Cl)cc1,12,-3
O=C(Nc1ccc(Cl)cc1)Nc1cccn2ncnc12,16,52*
SMILES,USP17 block,USP30 block
COc1ccc(-c2cn(-c3ccc(SC(F)F)cc3)c3[n+]2CCC3)cc1OC,9,30*
Cc1cccc(N(CC(=O)NC2CCCC2)C(=O)Cn2nnc(-c3ccc(F)cc3)n2)c1C,4,0
O=C(Nc1ccccc1F)N1CCN(c2cc(-c3ccncc3)[nH]n2)CC1,3,17
Cc1ccc(NC(=O)Cn2cncc(-c3nc(-c4ccccc4)cs3)c2=O)cc1F,9,-14
O=C1CN(C(=O)COc2ccc(F)cc2Cl)c2ccccc2N1,-8,-26
Cc1cccc(NC(=O)CSc2ncnc3c2sc2nc(CC(C)C)c4c(c23)CCC4)c1,74*,34*
Cc1nn(C)c(NC(=O)Nc2ccc(F)cc2F)c1C1=CCCCC1,0,-8
CCN(CCO)c1ncnc2c1sc1nc(-c3ccccc3)c3c(c12)CCC3,33*,-69
O=C(COC(=O)c1ccc2ncsc2c1)Nc1ccccc1F,61*,0
COc1ccccc1CNC(=O)c1cccc(Nc2nc3ccccc3n3cnnc23)c1,2,-15
O=C(c1ccccc1F)N1C[C@@H]2OCCN(c3cnccn3)[C@@H]2C1,-19,-3
O=C(Cn1c(=O)n(Cc2ccc3c(c2)OCO3)c(=O)c2ccccc21)c1ccccc1,23,36*
CC(C)C(=O)N1CCc2cc(-c3csc(NC4CCCC4)n3)ccc21,-36,-150
CCN1CCN(CCCN2C(=O)C3C(C(=O)Nc4ccc(C(C)C)cc4)C4C=CC3(O4)C2C(=O)NC2CCCCC2)CC1 (stereo not drawn),9,15
Cc1ccc(NC(=O)c2ccccc2)c(=O)n1CC(=O)N1CCCC1,1,-5
Cc1ccccc1CNC(=O)CCc1ccc2nc(NC(=O)C(C)C)sc2c1,21,8
COc1c2c(cc3c1C(c1nnnn1-c1cc(C)ccc1C)N(C)CC3)OCO2 (stereo not drawn),4,18
CN1CCN(C(=O)c2cn3ccnc(-c4ccccc4)c3n2)CC1,0,-2
COc1ccc(C2CC(=O)N(Cc3ccccc3F)c3ccccc3S2(=O)=O)cc1OC (stereo not drawn),36*,-59
Cc1cccc(Cn2c(=O)c(C#N)c3n(c2=O)CCC3)c1,-55,-202
c1ccc(CNc2ncnc3c2sc2nc(N4CCOCC4)c4c(c23)CCC4)nc1,10,-1
COc1ccc(CC(=O)OCC(=O)N2c3ccccc3NC(=O)C2(C)C)cc1,34*,-12
CN1CCC(N2CCN(S(=O)(=O)c3ccc4c(c3)C(C)(C)C(=O)N4)CC2)C1=O (stereo not drawn),0,0
O=c1c2cc([N+](=O)[O-])ccc2nc(CN2CCC(Cc3ccccc3)CC2)n1-c1ccccc1F,-6,-31
O=C(c1ccc(F)cc1Cl)N(c1ccccn1)C1CCCCC1,x,27
SMILES,USP17 block,USP30 block
CCc1ccccc1Nc1nc2ccc(C)cc2nc1-n1nc(C)cc1C,-7,-7
N#C/C(=C\c1ccc(OCc2cccc(C(=O)O)c2)cc1)c1ccc(F)cc1,69*,0
O=C(COc1ccccc1-c1nnc(-c2ccccc2)o1)NCCCc1ccccc1,9,35*
CC1=CC2N(c3ccccc31)C(C(=O)C(C)(C)C)C(C(=O)c1ccc3c(c1)OCO3)C21C(=O)Nc2ccccc21 (stereo not drawn),22,-184
Clc1ccc(Nc2nc(N3CCOCC3)nc3nccnc23)cc1,0,2
c1ccc(CNc2ccc(-c3nc(-c4ccccc4)no3)nn2)cc1,10,-21
CN(C1CCCCC1)S(=O)(=O)N1CCCC(C(=O)NCc2cccc(Cl)c2)C1 (stereo not drawn),25,42*
COc1ccc(S(=O)(=O)c2nnn(-c3cccc(OC)c3)c2C)cc1,-11,-13
Cc1oc(-c2[nH]ncc2C(=O)N2CCCC2)cc1S(=O)(=O)NCc1ccc(F)cc1,-3,-60
Cc1cc(C)n2nc(CN(C(=O)COc3ccccc3)c3ccccc3)nc2n1,-9,x
CC1=CN2C(=N)/C(=C/c3cn(Cc4ccc5c(c4)OCO5)c4ccccc34)C(=O)N=C2S1,-122,-434
Cc1cc(C(=O)N2C[C@H]3C[C@H]4[C@](C2)(CN(CC(C)C)S4(=O)=O)O3)no1,-9,-24
CSc1nc2ncc3c(=O)n(Cc4ccccn4)ccc3n2n1,0,-7
CCc1ccccc1NC(=O)N1CCCC2(CCCN2S(C)(=O)=O)C1 (stereo not drawn),-8,3
